Hit rate of the full screen: of about 69,000 compounds, about 8,600 (12%) showed an effect of 50% or more. What follows is part of a selection rich in strong results, with near analogues and random picks from the rest.
Each molecule was assayed on Plasmodium berghei (assay: Screen against P. berghei liver stage (PbLuc), transformed with Luciferase, at 10uM). Conditions: tested at 10 uM.
Assay type: functional, HepG2

Which INHIBITION does the source give for `CC(Cc1cn(CCc2n[nH]c(=O)[nH]2)nn1)c1ccccc1` (stereo not given) here?
Its INHIBITION is 18.5%.

With `CCc1ccccc1CN1CCC(N2CCCC2=O)CC1` as the molecule, how does the INHIBITION read?
The INHIBITION was -0.87%.

With `Cc1nc(CN(Cc2ccccc2F)C2CCC2)no1` as the molecule, how does the INHIBITION read?
Its INHIBITION is -16.6%.

With `Cc1nc(C)n(CC2CCCN2CCc2ccncc2)n1` (stereo not given) as the molecule, how does the INHIBITION read?
Its INHIBITION is -21.985%.

How did the INHIBITION turn out when `CC(C)CN1CCS(=O)(=O)[C@@H]2CCN(S(=O)(=O)CC(C)C)CC[C@@H]21` was run?
Its INHIBITION is 2.41%.

`CCNC(=O)[C@@H]1C[C@H](N)CN1C(=O)Cc1cc(C)ccc1C` was tested. Which INHIBITION did it give?
The INHIBITION was -1.91%.

Which INHIBITION does the source give for `Cc1cc(CN(C2CC2)C(C)C(C)C)no1` (stereo not given) here?
The INHIBITION was -26.1%.

`CC(C)(C)c1cn(C2CCN(C(=O)c3cncnc3)CC2)nn1` was tested. Which INHIBITION did it give?
Its INHIBITION is 54.4%.

For `Cc1ccc(C(=O)NCC2(O)CCOCC2)cc1Br`, which INHIBITION is on record?
The INHIBITION was -65.5%.

With `COc1ccccc1CC(C)(C)C(=O)NCC(=O)Nc1cccnc1` as the molecule, how does the INHIBITION read?
The INHIBITION was 56.6%.

How did the INHIBITION turn out when `Cc1ccc(CN(Cc2ccncc2)C2CC(C)(C)NC(C)(C)C2)o1` was run?
Its INHIBITION is 7.05%.

`Cc1cc(C)c(CNC(=O)C(C)Oc2ccccc2C#N)c(=O)[nH]1` (stereo not given) was tested. Which INHIBITION did it give?
Its INHIBITION is 37.9%.

For `CN(C)CC(=O)N1C[C@@H]2CC[C@H](Oc3ccccc3)[C@@H]2C1`, which INHIBITION is on record?
Its INHIBITION is -21.4%.

Which INHIBITION does the source give for `COCC1CC2(CCN(c3ccccn3)CC2)CN1C(C)C` (stereo not given) here?
Its INHIBITION is 64.7%.

How did the INHIBITION turn out when `CN(C(=O)c1ccco1)c1nc2c(s1)CCCC2` was run?
Its INHIBITION is -68.6%.

Which INHIBITION does the source give for `Cc1cc(OCc2ccc(C(=O)O)s2)ccc1Cl` here?
The INHIBITION was -61.9%.

How did the INHIBITION turn out when `N#Cc1cn[nH]c1NCc1cc(Cl)cc(Cl)c1O` was run?
The INHIBITION was 62.2%.

For `CCc1noc(C(C)N2CCN(S(=O)(=O)N3CCCC3)CC2)n1` (stereo not given), which INHIBITION is on record?
Its INHIBITION is -11.4%.

`CCCc1nc(N2CCN(CC)CC2)c2c(n1)c(C)nn2CC` was tested. Which INHIBITION did it give?
The INHIBITION was 33.5%.

Which INHIBITION does the source give for `CCCOC1CCCN(c2nc(CC)nc3c2cnn3C)C1` (stereo not given) here?
Its INHIBITION is 7.77%.

Which INHIBITION does the source give for `Cc1ccc(OCc2occc2C(=O)N2C[C@@H]3C(CN(C)C)[C@@H]3C2)cc1` (stereo not given in full) here?
The INHIBITION was 32.2%.

For `O=C(NC1CC1)N1Cc2[nH]nc(COc3cccnc3)c2C1`, which INHIBITION is on record?
Its INHIBITION is -4.02%.

`CCOc1ccc(Cl)c(C(=O)NC)n1` was tested. Which INHIBITION did it give?
The INHIBITION was 49%.

For `CC(C)CCN1C2(CCN(C(=O)CN(C)C)C2)c2ccccc2S1(=O)=O` (stereo not given), which INHIBITION is on record?
Its INHIBITION is 21.4%.

Which INHIBITION does the source give for `CCCn1cc(S(=O)(=O)N[C@H]2CN(C(C)=O)C[C@@H]2C2CC2)cn1` here?
Its INHIBITION is 24.2%.

`CCC(NC(=O)c1cc(OC)c2c(c1)OCCO2)c1cccs1` (stereo not given) was tested. Which INHIBITION did it give?
The INHIBITION was 24.3%.

How did the INHIBITION turn out when `CN1CCCCC12CCN(C(=O)c1cccn1C)CC2` was run?
The INHIBITION was 50.7%.

For `Cc1cccc(CNC(C)c2ccc(OCC(=O)NC3CC3)cc2)c1` (stereo not given), which INHIBITION is on record?
The INHIBITION was 15.3%.

For `CCc1nc(CN(C)C2CCN(CCC(=O)N3CCCCC3)C2)no1` (stereo not given), which INHIBITION is on record?
The INHIBITION was 36.1%.

Which INHIBITION does the source give for `OC1(CNCCN2CCc3ccccc32)CNCCOC1` (stereo not given) here?
Its INHIBITION is 36.1%.

For `c1csc(CN2CCn3c(Cn4cncn4)cnc3C2)c1`, which INHIBITION is on record?
The INHIBITION was 20.6%.

With `COc1cccc(CC(=O)N2CCC3(CC2)OCCCC3O)c1OC` (stereo not given) as the molecule, how does the INHIBITION read?
Its INHIBITION is 69.7%.

`Cc1cc(CNc2ccc(-c3nc(C4CC4)no3)cn2)no1` was tested. Which INHIBITION did it give?
Its INHIBITION is -28.3%.

`COc1ncc(CN2CCOC(C)(C(=O)N3CCOCC3)C2)cn1` (stereo not given) was tested. Which INHIBITION did it give?
Its INHIBITION is 41.2%.

With `NC(=O)C1CCN(C(=O)c2ccn(-c3cccc(F)c3)n2)C1` (stereo not given) as the molecule, how does the INHIBITION read?
Its INHIBITION is 23.5%.

`O=C(c1cnccn1)N1CCN(Cc2csc(-c3ccccc3)n2)CC1` was tested. Which INHIBITION did it give?
The INHIBITION was 59.4%.

How did the INHIBITION turn out when `Cc1cc(C(=O)N2C[C@@H]3CC[C@H]2CN(Cc2ccccn2)C3)nc(C)n1` was run?
The INHIBITION was 4.59%.

With `CC(C)n1ccc(-c2cc(C(=O)N3CCN(C)CC3)c3ccccn23)n1` as the molecule, how does the INHIBITION read?
The INHIBITION was 16.9%.

With `COCc1noc(-c2ccc(N(C)Cc3ccc(C)o3)nc2)n1` as the molecule, how does the INHIBITION read?
Its INHIBITION is -26.7%.

`c1cnc(NCc2cncc3c2CCN(Cc2cccs2)C3)nc1` was tested. Which INHIBITION did it give?
The INHIBITION was -38.7%.

Which INHIBITION does the source give for `CS(=O)(=O)CCS(=O)(=O)Cc1cc(Cl)c2c(c1)OCCCO2` here?
Its INHIBITION is 25.5%.

How did the INHIBITION turn out when `CC(C)NC(=O)N1CC[C@@H]2[C@@H]1CC(=O)N2Cc1cccnc1` was run?
Its INHIBITION is 6.27%.

With `Cc1noc(C)c1C(=O)N1CCCN(C)c2ccc(Cl)cc21` as the molecule, how does the INHIBITION read?
Its INHIBITION is 19.7%.

`Cc1ccc(CNc2cc(N3CCCC3CO)ncn2)s1` (stereo not given) was tested. Which INHIBITION did it give?
The INHIBITION was -23.9%.

Which INHIBITION does the source give for `COc1cc(N2CCC3(CCCN3Cc3cnn(C)c3)CC2)ncn1` here?
Its INHIBITION is 13.7%.

For `C=C(C)COc1ccccc1C(=O)NCCCc1nnn[nH]1`, which INHIBITION is on record?
The INHIBITION was 31.2%.

Which INHIBITION does the source give for `COC(=O)CNC(=O)CSCc1nc(O)c2c(C)c(C)sc2n1` here?
The INHIBITION was 22.1%.

Which INHIBITION does the source give for `CC(C)CSCCCNC(=O)C1CCC1` here?
The INHIBITION was 52.3%.

How did the INHIBITION turn out when `COCCC(=O)N1CCC2(COCc3cnc(N(C)C)nc32)C1` (stereo not given) was run?
Its INHIBITION is 53.2%.

How did the INHIBITION turn out when `Cn1cc(CC2CCN(C(=O)NCCCc3ccc(O)cc3)C2)cn1` (stereo not given) was run?
Its INHIBITION is 49.2%.

Which INHIBITION does the source give for `Cc1ccc(N2CC3(COCCN(Cc4ccccn4)C3)OCC2=O)s1` (stereo not given) here?
Its INHIBITION is 60.1%.

Which INHIBITION does the source give for `CN1CCC(N(Cc2ccco2)S(=O)(=O)c2ccc(Br)cc2Cl)CC1` here?
Its INHIBITION is 61.2%.

How did the INHIBITION turn out when `CC(=O)N1CCC(c2cnc(-c3c(C)n[nH]c3C)cn2)CC1` was run?
The INHIBITION was 49.6%.

Which INHIBITION does the source give for `COCCN1CCOCC2(CCCN(Cc3cccc(F)c3)C2)C1` (stereo not given) here?
The INHIBITION was 46.9%.

For `COc1ccc(-c2cc(N)on2)cc1OC`, which INHIBITION is on record?
Its INHIBITION is 26.3%.

`CCCc1nc2c(c(C)c(C)n2Cc2ccccn2)c(N)c1CC` was tested. Which INHIBITION did it give?
Its INHIBITION is 68.1%.

With `N#Cc1ccnc(N2CCN(C(=O)NC3CCS(=O)(=O)C3)CC2)c1` (stereo not given) as the molecule, how does the INHIBITION read?
The INHIBITION was -19.9%.

How did the INHIBITION turn out when `CCCNC(=O)CN1CCC(NCc2csc(C(C)C)n2)CC1` was run?
Its INHIBITION is -16.8%.

How did the INHIBITION turn out when `O=S(=O)(NC1CCOC1)c1ccc(C(F)(F)F)nc1` (stereo not given) was run?
The INHIBITION was 34.5%.

With `Cc1nc(CN2CC3(CCN(c4cnccn4)C3)CC2=O)cs1` (stereo not given) as the molecule, how does the INHIBITION read?
The INHIBITION was 35.8%.

`Cc1noc2nc(C3CCN(Cc4ccncc4)CC3)cc(C(F)F)c12` was tested. Which INHIBITION did it give?
Its INHIBITION is 44.9%.

With `Cc1ccc(Oc2cc(CN)ccn2)cc1C` as the molecule, how does the INHIBITION read?
Its INHIBITION is 45.7%.

For `COc1cc(CN(C)Cc2cccnc2)c(SC)cc1OC`, which INHIBITION is on record?
The INHIBITION was 54.7%.

With `Cc1cc(C(=O)NC2(c3ccc(Br)cc3)CC2)n(C)n1` as the molecule, how does the INHIBITION read?
The INHIBITION was 47%.

With `Cc1cccc(-c2nc(C)nn2CC(=O)NC(C)C)c1` as the molecule, how does the INHIBITION read?
Its INHIBITION is 22.3%.

Which INHIBITION does the source give for `O=C(NS(=O)(=O)Cc1ccc(F)cc1)C1CCOc2ccccc21` (stereo not given) here?
Its INHIBITION is 50.7%.

With `COc1c(CNC2CCCOc3ccc(F)cc32)c(C)nn1C` (stereo not given) as the molecule, how does the INHIBITION read?
The INHIBITION was -63.5%.

Which INHIBITION does the source give for `CCN1CCOC(CNCc2cccc(OCc3ccccn3)c2)C1` (stereo not given) here?
The INHIBITION was -62.8%.

With `OC(CN1CCC(c2ccn[nH]2)CC1)c1cccc(C(F)(F)F)c1` (stereo not given) as the molecule, how does the INHIBITION read?
The INHIBITION was -33.9%.

Which INHIBITION does the source give for `Cc1noc(C)c1CNC(=O)N(C)C1CCN(c2ccccc2)C1=O` (stereo not given) here?
Its INHIBITION is 31.2%.

From ChEMBL document CHEMBL4513216, “Probing the Open Global Health Chemical Diversity Library for Multistage-Active Starting Points for Next-Generation Antimalarials” (ACS Infect Dis, 2020)
